Inconclusive results are not listed. A call without a number means that no potency is given here. A number with no mark means an inactive call. Activity calls are given as the source filed them. Calls come from the whole dose curve; as a rule, active = well fitted inhibition curve with a large enough effect in the repeat runs; inconclusive = weak or mixed curves; inactive = no such curve, though single readings can be large or run the other way.
target: Cytochrome P450 2C9 (Homo sapiens) (UniProt P11712); test: Cytochrome P450 Family 2 Subfamily C Member 9 (CYP2C9) small molecule antagonists: luciferase reporter qHTS assay (AID 1671198); details: P450-Glo CYP2C9 enzyme assay, luciferin luminescence; series mostly up to 115 µM
Sequence (P11712 whole entry, looked up): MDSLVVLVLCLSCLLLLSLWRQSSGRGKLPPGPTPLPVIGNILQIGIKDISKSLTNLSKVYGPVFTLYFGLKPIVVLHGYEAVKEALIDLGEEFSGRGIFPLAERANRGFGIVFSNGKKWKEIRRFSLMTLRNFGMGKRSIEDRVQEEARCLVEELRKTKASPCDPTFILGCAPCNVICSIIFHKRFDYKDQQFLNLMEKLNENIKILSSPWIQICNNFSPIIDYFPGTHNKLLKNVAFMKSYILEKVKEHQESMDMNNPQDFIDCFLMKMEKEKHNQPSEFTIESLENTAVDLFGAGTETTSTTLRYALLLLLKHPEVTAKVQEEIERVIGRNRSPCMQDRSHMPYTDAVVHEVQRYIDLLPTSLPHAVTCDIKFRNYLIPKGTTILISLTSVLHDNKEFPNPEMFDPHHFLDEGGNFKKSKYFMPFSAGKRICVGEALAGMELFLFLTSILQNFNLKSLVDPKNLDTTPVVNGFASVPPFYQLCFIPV
Method in brief: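 P450-Glo proluciferin substrate with CYP2C9 enzyme; 10 min RT preincubation, then NADPH regeneration 1 h at 37C; luciferin detection reagent 20 min RT, luminescence in relative luminescence units.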
Note: nearly all actives have a fitted effect of over 50% in size.
Potency is the fitted concentration of half-maximal effect.

How did the activity change, negative = inhibition turn out when C/C=C/C(=O)CC was run?
The activity change, negative = inhibition was -11% [at 23.6 µM].

For Cc1ncc(CO)c(C=O)c1O, which Potency is on record?
Its Potency is “inactive”.

With CCN(CC)CCNC(=O)c1cc(Br)c(N)cc1OC as the compound, how does the Potency read?
Its Potency is “inactive”.

COCC(C)OC(C)=O (centres undefined) was tested. Which Potency did it give?
The Potency was “inactive”.

For CCCCCCCC#N, which Potency is on record?
The Potency was “inactive”.

Which Potency does the source give for C=C1[C@H]2CC[C@@H]3[C@H]2C(C)(C)CCC[C@]13C here?
The Potency was “inactive”.

How did the Potency turn out when CC(CC=O)c1ccccc1 (centres undefined) was run?
The Potency was 31.7 µM (active).

How did the Potency turn out when CC1=CCCC(C)(C)C12CCC(C)O2 (centres undefined) was run?
The Potency was 79.6 µM (active).

CN(C)c1ccc(/C=C/c2ccc([N+](=O)[O-])cc2)cc1 was tested. Which activity change, negative = inhibition did it give?
The activity change, negative = inhibition was -1.18% [at 10.5 µM].

Which Potency does the source give for CCCCCCCCCCCCN1CCCCCC1=O here?
The Potency was 31.7 µM (active).

target: Cytochrome P450 1A2 (Homo sapiens) (UniProt P05177); test: Cytochrome P450 Family 1 Subfamily A Member 2 (CYP1A2) small molecule antagonists: luciferase reporter qHTS assay (AID 1671199); details: P450-Glo CYP1A2 enzyme, luciferin luminescence, 1 h; series mostly up to 53 µM
Sequence (P05177 whole entry, looked up): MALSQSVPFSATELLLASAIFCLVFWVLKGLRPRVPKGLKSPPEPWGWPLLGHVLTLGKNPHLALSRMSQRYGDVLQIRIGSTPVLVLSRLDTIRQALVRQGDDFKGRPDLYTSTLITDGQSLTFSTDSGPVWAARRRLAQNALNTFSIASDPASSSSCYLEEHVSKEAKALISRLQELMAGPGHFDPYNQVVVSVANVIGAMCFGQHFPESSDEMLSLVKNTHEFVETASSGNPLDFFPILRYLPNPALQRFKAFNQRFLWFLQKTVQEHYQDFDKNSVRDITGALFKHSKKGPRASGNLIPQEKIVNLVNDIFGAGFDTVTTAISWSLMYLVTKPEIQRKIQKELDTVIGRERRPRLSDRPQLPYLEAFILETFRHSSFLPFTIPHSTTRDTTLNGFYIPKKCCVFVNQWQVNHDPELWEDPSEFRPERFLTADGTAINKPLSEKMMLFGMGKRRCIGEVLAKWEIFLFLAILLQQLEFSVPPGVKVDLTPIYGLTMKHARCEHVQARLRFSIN
Method in brief: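 Signal from luciferin formed by CYP1A2 from a proluciferin substrate is read as luminescence, expressed in relative luminescence units. Compounds sit with enzyme 10 min, NADPH-driven reaction runs 1 h, all at room temperature.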

CC(C)=CCC/C(C)=C/CC/C(C)=C/CO was tested. Which Potency did it give?
The Potency was 28.3 µM (active).

How did the Potency turn out when Cc1ccc(C(=O)Oc2ccc(C(O)CNC(C)(C)C)cc2OC(=O)c2ccc(C)cc2)cc1 (centres undefined) was run?
Its Potency is “inactive”.

For CC[N+]1(CC)CCC(=C(c2ccccc2)c2ccccc2)C1C (centres undefined), which Potency is on record?
Its Potency is “inactive”.

For CCCCCC[C@@H](O)C/C=C\CCCCCCCC(=O)OC, which Potency is on record?
Its Potency is 35.7 µM (active).

C#Cc1cccc(Nc2ncnc3cc(OCCOC)c(OCCOC)cc23)c1 was tested. Which Potency did it give?
The Potency was “inactive”.

For COc1cccc(N(C)C(=S)Oc2ccc3c(c2)CCCC3)n1, which Potency is on record?
Its Potency is 24.5 µM (active).

With CC(C)C[C@H]1C(=O)N2CCC[C@H]2[C@]2(O)O[C@](NC(=O)[C@@H]3C=C4c5cccc6[nH]c(Br)c(c56)C[C@H]4N(C)C3)(C(C)C)C(=O)N12 as the compound, how does the Potency read?
The Potency was “inactive”.

For OCc1cc(C(O)CNCCCCCCOCCCCc2ccccc2)ccc1O (centres undefined), which Potency is on record?
Its Potency is “inactive”.

COc1cc2nc(N3CCN(C(=O)C4COc5ccccc5O4)CC3)nc(N)c2cc1OC (centres undefined) was tested. Which Potency did it give?
The Potency was “inactive”.
